Laboratory results reported in PubChem BioAssay (NCI).
This is part of a sample that, as a whole, favours compounds with a hit. Of some 79,000 tested, about 15% had one in any assay. The source made the active and inactive calls. Cut-off read from the data, not from the text of the source: active = growth inhibition above about 70%; inactive = the rest.

Assays:
[1] = NCI Yeast Anticancer Drug Screen. Data for the rad52 strain (AID 147);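 note: 0% = growth of vehicle-treated control cultures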; details: S. cerevisiae rad52 mutant growth inhibition, active compounds read high
Summary of the method: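 Genetically altered yeast (DNA damage repair defect) treated with compound; inhibition calculated relative to vehicle.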

[2] = NCI Yeast Anticancer Drug Screen. Data for the wt1 strain (AID 149);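 note: 0% = growth of vehicle-treated wt1 cultures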; details: S. cerevisiae wt1 strain (SPY 50644) growth inhibition, active compounds read high
Summary of the method: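 The wt1 strain was treated with compounds, and growth was compared with vehicle-treated cultures to give inhibition.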

[3] = NCI Yeast Anticancer Drug Screen. Data for the rad50EPP+ strain (AID 151);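 note: 0% = growth of vehicle-treated control cultures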; details: S. cerevisiae rad50 mutant strain, active compounds read high
Summary of the method: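 Strain rad50EPP+; compound exposure; % growth inhibition vs vehicle.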

[4] = NCI Yeast Anticancer Drug Screen. Data for the mgt1 strain (AID 153); details: S. cerevisiae mgt1 mutant growth inhibition, active compounds read high
Summary of the method: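 Read-out: yeast growth inhibition vs vehicle control. Strain mgt1, drawn from a panel altered in DNA damage repair or cell cycle control.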

[5] = NCI Yeast Anticancer Drug Screen. Data for the rad50 strain (AID 155);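 note: 0% = growth of vehicle-only cultures of the same strain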; details: S. cerevisiae rad50 strain growth inhibition, active compounds read high
Summary of the method: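 Cells are treated with compound, grown, and their growth is then scored against vehicle-only cultures of the same repair-deficient yeast strain.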

[6] = NCI Yeast Anticancer Drug Screen. Data for the mec2-1 strain (AID 157); details: S. cerevisiae mec2-1 strain, active compounds read high
Summary of the method: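 Cells of the genetically defined mec2-1 yeast strain are incubated with test compound. Inhibition of growth is calculated against vehicle-treated controls.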

[7] = NCI Yeast Anticancer Drug Screen. Data for the rad14 strain (AID 159);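 note: 0% = growth of vehicle-treated control cultures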; details: S. cerevisiae rad14 strain growth inhibition, active compounds read high
Summary of the method: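 Readout: yeast growth inhibition, referenced to vehicle-only cultures. Strain bears a defined alteration in DNA damage repair.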

[8] = NCI Yeast Anticancer Drug Screen. Data for the sgs1 mgt1 strain (AID 161);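 note: 0% = growth of cultures given vehicle only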; details: S. cerevisiae sgs1 mgt1 strain, active compounds read high
Summary of the method: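 Read-out: growth inhibition vs vehicle controls. Cells: mutant yeast strain deficient in DNA damage repair.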

[9] = NCI Yeast Anticancer Drug Screen. Data for the CLN2oe strain (AID 163);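 note: 0% = growth of vehicle-only control cultures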; details: S. cerevisiae CLN2oe strain, active compounds read high
Summary of the method: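 Strain altered in cell-cycle control, incubated with compound; growth compared to solvent-treated controls.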

[10] = NCI Yeast Anticancer Drug Screen. Data for the cln2 rad14 strain (AID 165);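 note: 0% = growth equal to vehicle treated cultures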; details: S. cerevisiae cln2 rad14 strain, active compounds read high
Summary of the method: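 The screen exposed genetically defined yeast (cln2 rad14) to test compounds and scored growth inhibition relative to vehicle-treated controls.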

[11] = NCI Yeast Anticancer Drug Screen. Data for the bub3 strain (AID 167); details: S. cerevisiae bub3 mutant strain, active compounds read high
Summary of the method: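 Part of a panel of yeast mutants defective in DNA damage repair or cell cycle regulation. Each strain is grown with compound, and inhibition is calculated relative to solvent-treated cultures.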

[12] = NCI Yeast Anticancer Drug Screen. Data for the wt2 strain (AID 169);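 note: 0% = growth of vehicle-treated yeast cultures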; details: S. cerevisiae wt2 strain growth inhibition, active compounds read high
Summary of the method: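 Steps: yeast strain treated with compound; growth recorded; inhibition calculated relative to cultures given vehicle alone.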

[13] = NCI Yeast Anticancer Drug Screen. Data for the mlh1 strain (AID 171);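 note: 0% = growth of vehicle-treated control cultures of the same strain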; details: S. cerevisiae mlh1 strain growth inhibition, active compounds read high
Summary of the method: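 Yeast screen: mutant strain plus compound, growth scored against vehicle control wells.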

[14] = NCI Yeast Anticancer Drug Screen. Data for the sgs1 strain (AID 173);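 note: 0% = growth of vehicle-only control cultures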; details: S. cerevisiae sgs1 mutant, active compounds read high
Summary of the method: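 Inhibition of yeast growth served as the measure. The mutant strain was treated with each compound, and growth was normalised to cultures receiving vehicle alone.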

[15] = NCI Yeast Anticancer Drug Screen. Data for the mlh1 rad18 strain (AID 175); details: S. cerevisiae mlh1 rad18 strain growth inhibition, active compounds read high
Summary of the method: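 Compound-treated yeast growth, normalised to vehicle controls. Strain bears defined DNA repair mutations.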

[16] = NCI Yeast Anticancer Drug Screen. Data for the rad18 strain (AID 177); details: S. cerevisiae rad18 mutant growth inhibition, active compounds read high
Summary of the method: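 Inhibition values reflect reduced yeast growth compared with vehicle-treated controls, using a strain engineered with a DNA damage repair defect.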

[17] = at 5.0 µM (retest, dose inferred, filed as 0.5)
[18] = at 50.0 µM (retest, dose inferred, filed as 5.0)

Measured: growth inhibition

OC1CCCc2c1cc1ccc3cccc4ccc2c1c34 (stereo unspecified)
active: [1]; at 11.0 µM 98% | [1]; at 33.0 µM 96% | [1]; at 100.0 µM 91% | [2]; at 11.0 µM 99% | [2]; at 33.0 µM 98% | [2]; at 100.0 µM 92% | [4]; at 11.0 µM 99% | [4]; at 33.0 µM 98% | [4]; at 100.0 µM 90% | [5]; at 11.0 µM 98% | [5]; at 33.0 µM 95% | [5]; [18] 92% | [5]; at 50.0 µM 95.6% | [5]; at 100.0 µM 88% | [6]; at 11.0 µM 99% | [6]; at 33.0 µM 96% | [6]; [18] 93% | [6]; at 50.0 µM 94.1% | [6]; at 100.0 µM 88% | [7]; at 11.0 µM 99% | [7]; at 33.0 µM 97% | [7]; at 100.0 µM 91% | [8]; [18] 94% | [8]; at 50.0 µM 97.4% | [9]; at 11.0 µM 99% | [9]; at 33.0 µM 97% | [9]; at 100.0 µM 91% | [10]; [18] 94% | [10]; at 50.0 µM 94% | [11]; at 11.0 µM 98% | [11]; at 33.0 µM 97% | [11]; [18] 92% | [11]; at 50.0 µM 95.5% | [11]; at 100.0 µM 89% | [12]; at 11.0 µM 100% | [12]; at 33.0 µM 98% | [12]; at 100.0 µM 94% | [13]; at 11.0 µM 98% | [13]; at 33.0 µM 97% | [13]; at 100.0 µM 90% | [14]; at 11.0 µM 99% | [14]; at 33.0 µM 97% | [14]; at 100.0 µM 90% | [15]; [18] 93% | [15]; at 50.0 µM 94.8% | [16]; at 11.0 µM 99% | [16]; at 33.0 µM 98% | [16]; at 100.0 µM 92%
inactive: [1]; at 1.2 µM -7% | [1]; at 3.7 µM -2% | [2]; at 1.2 µM -2% | [2]; at 3.7 µM -10% | [3]; at 1.2 µM 0% | [3]; at 3.7 µM 37% | [3]; at 11.0 µM 46% | [3]; at 33.0 µM 57% | [3]; at 100.0 µM 62% | [4]; at 1.2 µM -4% | [4]; at 3.7 µM -8% | [5]; at 1.2 µM -17% | [5]; at 3.7 µM -14% | [5]; [17] 30% | [6]; at 1.2 µM -5% | [6]; at 3.7 µM -5% | [6]; [17] 12% | [7]; at 1.2 µM 0% | [7]; at 3.7 µM 13% | [8]; [17] 29% | [9]; at 1.2 µM -9% | [9]; at 3.7 µM -14% | [10]; [17] -4% | [11]; at 1.2 µM -11% | [11]; at 3.7 µM -3% | [11]; [17] 4% | [12]; at 1.2 µM -1% | [12]; at 3.7 µM 10% | [13]; at 1.2 µM -16% | [13]; at 3.7 µM -10% | [14]; at 1.2 µM -8% | [14]; at 3.7 µM -3% | [15]; [17] 52% | [16]; at 1.2 µM -11% | [16]; at 3.7 µM -3%

CNC(=O)OCc1c(COC(=O)NC)c(-c2ccc(-c3ccccc3)cc2)n(C)c1C
inactive: [1]; at 1.2 µM -36% | [1]; at 3.7 µM -41% | [1]; at 11.0 µM -27% | [1]; at 33.0 µM 26% | [1]; at 100.0 µM 68% | [2]; at 1.2 µM -7% | [2]; at 3.7 µM -16% | [2]; at 11.0 µM -12% | [2]; at 33.0 µM 10% | [2]; at 100.0 µM 23% | [3]; at 1.2 µM -33% | [3]; at 3.7 µM -31% | [3]; at 11.0 µM -28% | [3]; at 33.0 µM -14% | [3]; at 100.0 µM -1% | [4]; at 1.2 µM -11% | [4]; at 3.7 µM -5% | [4]; at 11.0 µM -6% | [4]; at 33.0 µM 2% | [4]; at 100.0 µM 10% | [5]; at 1.2 µM -46% | [5]; at 3.7 µM -15% | [5]; [17] 25% | [5]; at 11.0 µM -26% | [5]; at 33.0 µM 16% | [5]; at 50.0 µM 64% | [6]; at 1.2 µM -17% | [6]; at 3.7 µM -18% | [6]; [17] 16% | [6]; at 11.0 µM 3% | [6]; at 33.0 µM -8% | [6]; [18] 46% | [6]; at 50.0 µM 13.4% | [6]; at 100.0 µM 1% | [7]; at 1.2 µM -13% | [7]; at 3.7 µM -13% | [7]; at 11.0 µM -21% | [7]; at 33.0 µM 13% | [8]; [17] -5% | [8]; [18] 25% | [8]; at 50.0 µM -2.7% | [9]; at 1.2 µM -29% | [9]; at 3.7 µM -2% | [9]; at 11.0 µM -20% | [9]; at 33.0 µM -5% | [9]; at 100.0 µM -9% | [10]; [17] 24% | [10]; [18] 56% | [10]; at 50.0 µM -6.8% | [11]; at 1.2 µM -10% | [11]; at 3.7 µM -15% | [11]; [17] -8% | [11]; at 11.0 µM -15% | [11]; at 33.0 µM 0% | [11]; [18] 23% | [11]; at 50.0 µM -13.5% | [11]; at 100.0 µM -1% | [12]; at 1.2 µM -30% | [12]; at 3.7 µM -29% | [12]; at 11.0 µM -15% | [12]; at 33.0 µM -27% | [12]; at 100.0 µM 23% | [13]; at 1.2 µM -1% | [13]; at 3.7 µM 10% | [13]; at 11.0 µM -11% | [13]; at 33.0 µM 11% | [13]; at 100.0 µM -1% | [14]; at 1.2 µM -26% | [14]; at 3.7 µM -25% | [14]; at 11.0 µM -32% | [14]; at 33.0 µM -26% | [14]; at 100.0 µM 59% | [15]; [17] 24% | [15]; at 50.0 µM 58.8% | [16]; at 1.2 µM -25% | [16]; at 3.7 µM -42% | [16]; at 11.0 µM -61% | [16]; at 33.0 µM -42% | [16]; at 100.0 µM 52%
active: [5]; [18] 85% | [5]; at 100.0 µM 70% | [7]; at 100.0 µM 75% | [15]; [18] 75%
